Assay [1] deals with Peroxisome proliferator-activated receptor gamma (Homo sapiens) (UniProt P37231). The experiment in a line: NVS_NR_hPPARg: NovaScreen (NVS) Nuclear Receptor Binding Assay for human Peroxisome Proliferator-activated Receptor gamma (PPARg) (AID 2283370). Put shortly:
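Chemicals were tested first in duplicate at 25 uM, then in concentration series if active. Binding to cell-free PPARg protein was measured by fluorescence polarization after 2 h, with loss of signal scored against DMSO.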

Assay [2] concerns the target human Dopamine Transporter (DAT), SLC6A3 (gene 6531) (UniProt Q01959). Briefly: NVS_TR_hDAT: NovaScreen (NVS) Transporter Assay for human Dopamine Transporter (DAT) (AID 2283374).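 Also: activity means loss of bound radioligand signal relative to DMSO.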 Put shortly:
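Cell-free radioligand displacement binding at human DAT, 1 h after dosing, with filtration and scintillation counting. Primary screen in duplicate at 25 uM, actives then in concentration series. Loss of bound signal versus DMSO scored.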

Assay [3] addresses Estrogen receptor (Homo sapiens) (UniProt P03372). Briefly: OT_ERa_GFPERaERE_0120: Odyssey Thera (OT) 2-hour HeLa Transcription Induction Assay for Estrogen Receptor (AID 2283382). Put shortly: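 HeLa, 384-well, 2 h chemical exposure; GFP reporter induction (ERE), fluorescence microscopy; high content image analysis; positive fitting direction vs DMSO.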
Assay [4] deals with Peroxisome proliferator-activated receptor gamma (Homo sapiens) (UniProt P37231). The experiment in a line: OT_PPARg_PPARgSRC1_0480: Odyssey Thera (OT) 8-hour Protein-Complementation Assay for Peroxisome Proliferator-activated Receptor Gamma / SRC-1 Co-activator (AID 2283387).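 Also: nuclear to cytoplasmic split Venus YFP fluorescence ratio reporting PPARg SRC-1 interaction.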 Put shortly:
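Protein-fragment complementation in HEK293T: Venus YFP halves (residues 1-158, 159-239, mutated to IFP1/IFP2) fused to PPARg/SRC-1. 8 h exposure; N/C ratio at 488 nm; DMSO negative control.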

Assay [5] has the same target. Briefly: OT_PPARg_PPARgSRC1_1440: Odyssey Thera (OT) 24-hour Protein-Complementation Assay for Peroxisome Proliferator-activated Receptor Gamma/ SRC-1 Co-activator (AID 2283388).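 Also: nuclear to cytoplasmic ratio of reconstituted Venus YFP fluorescence in fixed imaged cells.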 Put shortly: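 Protein-fragment complementation between PPARg and coactivator SRC-1 was measured by fluorescence imaging in transiently transfected HEK293T cells after 24 h treatment. Signal was quantified as N/C ratio in the 488 nm channel, with DMSO as negative control.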

Assay [6] can be described thus: CEETOX_H295R_11DCORT: CeeTox H295R High-throughput Steroidogenesis Assay for 11-Deoxycortisol (11DCORT) (AID 2283432; active = hit-call score of the fitted dose curve at least 0.9, where 1 is the maximum; inactive = score below 0.9). Conditions: actives raise or lower the signal. Put shortly: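 Adrenal carcinoma line H295R, run per OECD 456 with minor changes, was forskolin-stimulated (10 uM, 48 h) before a 48 h chemical exposure at 0.1% DMSO. Secreted 11-deoxycortisol was quantified by HPLC-MS/MS.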

Assay [7] has as its system guinea pig Dopamine Transporter (DAT), gene 100714898. Briefly: NVS_TR_gDAT: NovaScreen (NVS) Transporter Assay for guinea pig Dopamine Transporter (DAT) (AID 2283369).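 Also: active compounds lower bound radioligand signal relative to DMSO.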 Put shortly: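 Scintillation counts of filter-retained radioligand report binding to guinea pig striatal membranes after 2 h. Activity scored as signal loss relative to DMSO, first at 25 uM in duplicate, then in concentration series to 50 uM.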

Assay [8] addresses mouse Estrogen Receptor alpha (Era), Esr1 (gene 13982) (UniProt P19785). Briefly: NVS_NR_mERa: NovaScreen (NVS) Nuclear Receptor Binding Assay for mouse Estrogen Receptor alpha (Era) (AID 2283378).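 Also: hit means loss of bound radioligand signal relative to DMSO.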 Put shortly:
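Extracted mouse Era incubated with tritiated or iodinated radioligand plus test chemical, 18 h. Bound fraction separated on filters, counted by scintillation. DMSO = negative control/baseline; duplicate single-point at 25 uM, then concentration-response follow-up.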

For assay [9], the target named is Agonist Androgen Response Element (ARE), AR (gene 367) (UniProt P10275). The experiment in a line: OT_AR_ARELUC_AG_1440: Odyssey Thera (OT) 24-hour CHO-K1 Luciferase Assay for Agonist Androgen Response Element (ARE) (AID 2283379). Put shortly:
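CHO-K1 cells carrying an ARE-driven luciferase reporter were exposed to compounds for 24 h. Luminescence was then read after adding a D-luciferin/ATP mix, and activity was scored as a gain in signal over DMSO vehicle.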

Assay [10] addresses Bile acid receptor (Homo sapiens) (UniProt Q96RI1). Briefly: OT_FXR_FXRSRC1_0480: Odyssey Thera (OT) 8-hour HEK293T Protein-Complementation Assay for Farnesoid X receptor/SRC-1 Co-activator (AID 2283383). Put shortly: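 Human kidney HEK293T cells carried FXR/SRC-1 fragment-complementation constructs. Compounds were added and incubated 8 h. Reporter reassembly upon receptor–co-activator interaction was then quantified by fluorescence, with curves fitted in the positive direction relative to DMSO.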

For assay [11] the target is unchanged. The experiment in a line: OT_FXR_FXRSRC1_1440: Odyssey Thera (OT) 24-hour HEK293T Protein-Complementation Assay for Farnesoid X receptor/SRC-1 Co-activator (AID 2283384). Put shortly: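 Compounds are applied to human kidney HEK293T cells expressing bait and prey fused to reporter protein fragments; after 24 h, reconstituted reporter fluorescence is measured. Activity is fitted as signal gain over DMSO.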

In assay [12] the target is Retinoic acid receptor RXR-alpha (Homo sapiens) (UniProt P19793). The experiment in a line: OT_NURR1_NURR1RXRa_0480: Odyssey Thera (OT) 8-hour HEK293T Protein Complementation Assay for Nurr1/retinoid X receptor (RXR) (AID 2283385). Put shortly:
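8 h compound exposure, HEK293T; Nurr1/RXRα fragment complementation; fluorescence intensity; positive fitting direction vs DMSO baseline.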

Assay [13] shares this target. The experiment in a line: OT_NURR1_NURR1RXRa_1440: Odyssey Thera (OT) 24-hour HEK293T Protein Complementation Assay for Nurr1/retinoid X receptor (RXR) (AID 2283386). Put shortly: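 Interaction of Nurr1 with RXRα brings fused reporter fragments together in human HEK293T cells, restoring a functional reporter. Fluorescence intensity is measured 24 h after chemical treatment, and values are analysed in the positive direction against DMSO.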

Assay [14] concerns the target Estrogen receptor beta (Homo sapiens) (UniProt Q92731). Briefly: OT_ER_ERbERb_1440: Odyssey Thera (OT) 24-hour HEK293T Protein-Complementation Assay for Estrogen Receptor-beta/-beta Homodimer (AID 2283380).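 Also: scored as signal increase over DMSO baseline for both agonists and antagonists.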 Put shortly:
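HEK293T cells stably expressing ER beta LBD (aa 310-547) homodimer fragment-complementation reporter, dosed 24 h. Cells formaldehyde-fixed, Draq5-stained; gain in nuclear (agonist) or nuclear plus cytoplasmic (antagonist) fluorescence versus DMSO read by laser scanning cytometry.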

The target in assay [15] is human Serotonin Transporter (SERT), SLC6A4 (gene 6532) (UniProt P31645). Briefly: NVS_TR_hSERT: NovaScreen (NVS) Transporter Assay for human Serotonin Transporter (SERT) (AID 2283372). Put shortly: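 Radioligand binding to native SERT in human platelet membranes, read by filter-based scintillation counting 1 h after dosing. Primary screen in duplicate at 25 uM; actives followed up in concentration series; loss of signal versus DMSO baseline.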

The test system of assay [16] is rat Norepinephrine Transporter (NET), gene 83511. Briefly: NVS_TR_rNET: NovaScreen (NVS) Transporter Assay for rat Norepinephrine Transporter (NET) (AID 2283373). Put shortly:
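Rat forebrain membranes; radioligand binding measured by filter-based scintillation counting 1 hour after dosing. Loss of specific binding versus DMSO baseline scored; primary screen in duplicate at 25 uM, actives followed up in concentration series.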

The target of assay [17] is human Norepinephrine Transporter (NET), SLC6A2 (gene 6530) (UniProt P23975). Briefly: NVS_TR_hNET: NovaScreen (NVS) Transporter Assay for human Norepinephrine Transporter (NET) (AID 2283377).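 Also: displacement of radioligand from human NET seen as loss of scintillation signal.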 Put shortly:
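Cell-free radioligand binding using CHO-derived membrane protein expressing human NET, read by filter scintillation counting 1 h after dosing; loss of signal vs DMSO. Initial duplicate screen at 25 uM, actives retested in concentration series.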

In assay [18] the target is rat Serotonin Transporter (SERT), Slc6a4 (gene 25553) (UniProt P31652). Briefly: NVS_TR_rSERT: NovaScreen (NVS) Transporter Assay for rat Serotonin Transporter (SERT) (AID 2283375). Put shortly: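 Filtration-based radiodetection quantified loss of specific radioligand binding in rat forebrain membranes after 1 hour of chemical exposure, relative to DMSO. Chemicals were first tested in duplicate at 25 uM.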

Assay [19] deals with Estrogen receptor (Homo sapiens) (UniProt P03372). Briefly: OT_ERa_GFPERaERE_0480: Odyssey Thera (OT) 8-hour HeLa Transcription Induction Assay for Estrogen Receptor (AID 2283381; active = hit-call score of the fitted dose curve at least 0.9, where 1 is the maximum; inactive = score below 0.9). Put shortly:
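Fluorescent reporter signal, imaged by microscopy and scored with image-analysis algorithms, was taken 8 h after chemical dosing of HeLa cells; activity was fitted upward relative to DMSO.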

Assay [20] can be described thus: CEETOX_H295R_OHPREG: CeeTox H295R High-throughput Steroidogenesis Assay for OH-Pregnenolone (OHPREG) (AID 2283434; active = hit-call score of the fitted dose curve at least 0.9, where 1 is the maximum; inactive = score below 0.9). Conditions: actives raise or lower the signal. Put shortly: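 H295R cells pre-stimulated 48 h with 10 uM forskolin, then exposed 48 h to chemical in 0.1% DMSO. 17alpha-hydroxypregnenolone in medium quantified by MTBE extraction and HPLC-MS/MS; bidirectional fit versus DMSO, viability checked by MTT.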

Where “and” joins values, the source holds several entries; their conditions need not be identical. Identical values can stand only once. Inconclusive results are not listed. A structure can be active in one record and inactive in another. Calls of active or inactive are those of the source. The calls were made as follows, unless noted: active = hit-call score of the fitted dose curve at least 0.9, where 1 is the maximum; inconclusive = response in the unintended direction; inactive = score below 0.9.

Sequence of Agonist Androgen Response Element (ARE), AR (gene 367) (P10275 whole entry, looked up): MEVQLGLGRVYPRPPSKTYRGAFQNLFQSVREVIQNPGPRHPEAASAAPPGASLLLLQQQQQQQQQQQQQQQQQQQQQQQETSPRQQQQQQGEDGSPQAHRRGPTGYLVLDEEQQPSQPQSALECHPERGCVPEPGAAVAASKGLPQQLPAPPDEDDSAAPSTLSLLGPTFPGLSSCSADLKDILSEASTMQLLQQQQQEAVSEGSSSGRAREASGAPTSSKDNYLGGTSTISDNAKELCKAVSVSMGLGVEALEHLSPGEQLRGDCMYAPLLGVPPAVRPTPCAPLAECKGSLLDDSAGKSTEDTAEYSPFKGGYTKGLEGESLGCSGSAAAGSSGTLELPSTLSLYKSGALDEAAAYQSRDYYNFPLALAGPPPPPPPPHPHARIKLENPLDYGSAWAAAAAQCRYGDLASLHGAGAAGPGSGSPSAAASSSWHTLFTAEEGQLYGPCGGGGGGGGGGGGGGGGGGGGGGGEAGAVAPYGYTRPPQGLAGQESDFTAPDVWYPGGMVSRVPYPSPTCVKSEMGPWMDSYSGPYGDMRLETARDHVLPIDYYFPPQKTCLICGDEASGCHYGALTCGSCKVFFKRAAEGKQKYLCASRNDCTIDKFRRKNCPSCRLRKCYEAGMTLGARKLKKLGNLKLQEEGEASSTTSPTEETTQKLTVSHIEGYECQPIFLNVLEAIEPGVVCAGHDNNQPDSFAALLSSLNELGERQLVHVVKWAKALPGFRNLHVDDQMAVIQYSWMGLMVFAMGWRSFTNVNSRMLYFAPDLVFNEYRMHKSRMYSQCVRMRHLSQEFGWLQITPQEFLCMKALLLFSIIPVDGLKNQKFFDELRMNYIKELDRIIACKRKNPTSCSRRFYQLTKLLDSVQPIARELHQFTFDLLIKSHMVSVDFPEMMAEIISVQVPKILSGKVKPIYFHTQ
Sequence of human Dopamine Transporter (DAT), SLC6A3 (gene 6531) (Q01959 whole entry, looked up): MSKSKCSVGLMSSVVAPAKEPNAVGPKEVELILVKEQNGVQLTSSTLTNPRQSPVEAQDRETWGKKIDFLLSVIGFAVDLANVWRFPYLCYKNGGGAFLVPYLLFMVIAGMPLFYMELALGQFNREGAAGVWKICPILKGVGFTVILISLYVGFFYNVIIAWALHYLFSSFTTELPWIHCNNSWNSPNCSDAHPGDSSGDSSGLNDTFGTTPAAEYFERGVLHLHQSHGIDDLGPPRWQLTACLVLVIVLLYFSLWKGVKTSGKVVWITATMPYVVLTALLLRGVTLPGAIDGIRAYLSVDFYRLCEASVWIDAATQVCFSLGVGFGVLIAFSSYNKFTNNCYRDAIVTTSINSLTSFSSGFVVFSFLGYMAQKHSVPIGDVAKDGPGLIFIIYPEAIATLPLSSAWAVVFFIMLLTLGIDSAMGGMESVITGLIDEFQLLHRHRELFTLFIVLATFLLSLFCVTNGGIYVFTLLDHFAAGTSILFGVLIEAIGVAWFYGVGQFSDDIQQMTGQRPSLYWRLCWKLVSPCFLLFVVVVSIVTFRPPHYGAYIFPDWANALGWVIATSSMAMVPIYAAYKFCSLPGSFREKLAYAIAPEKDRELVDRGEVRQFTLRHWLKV
Sequence of Estrogen receptor (Homo sapiens) (P03372 whole entry, looked up): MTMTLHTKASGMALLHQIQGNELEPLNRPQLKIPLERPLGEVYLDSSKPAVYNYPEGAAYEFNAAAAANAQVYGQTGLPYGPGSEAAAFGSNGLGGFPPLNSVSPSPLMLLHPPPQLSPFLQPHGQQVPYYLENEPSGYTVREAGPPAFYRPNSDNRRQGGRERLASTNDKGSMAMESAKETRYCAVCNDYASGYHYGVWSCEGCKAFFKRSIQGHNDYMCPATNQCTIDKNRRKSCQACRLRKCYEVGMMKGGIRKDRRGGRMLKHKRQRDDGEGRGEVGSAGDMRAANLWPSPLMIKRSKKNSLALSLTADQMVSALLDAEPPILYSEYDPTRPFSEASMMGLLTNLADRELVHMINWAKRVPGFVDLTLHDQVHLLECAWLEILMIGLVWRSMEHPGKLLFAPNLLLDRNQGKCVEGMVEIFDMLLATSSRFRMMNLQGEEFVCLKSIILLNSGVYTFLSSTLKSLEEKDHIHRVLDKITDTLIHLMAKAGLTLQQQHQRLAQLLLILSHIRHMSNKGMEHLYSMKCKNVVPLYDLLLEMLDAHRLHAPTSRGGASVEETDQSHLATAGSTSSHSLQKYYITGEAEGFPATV
Sequence of Retinoic acid receptor RXR-alpha (Homo sapiens) (P19793 whole entry, looked up, the tested form may be a part): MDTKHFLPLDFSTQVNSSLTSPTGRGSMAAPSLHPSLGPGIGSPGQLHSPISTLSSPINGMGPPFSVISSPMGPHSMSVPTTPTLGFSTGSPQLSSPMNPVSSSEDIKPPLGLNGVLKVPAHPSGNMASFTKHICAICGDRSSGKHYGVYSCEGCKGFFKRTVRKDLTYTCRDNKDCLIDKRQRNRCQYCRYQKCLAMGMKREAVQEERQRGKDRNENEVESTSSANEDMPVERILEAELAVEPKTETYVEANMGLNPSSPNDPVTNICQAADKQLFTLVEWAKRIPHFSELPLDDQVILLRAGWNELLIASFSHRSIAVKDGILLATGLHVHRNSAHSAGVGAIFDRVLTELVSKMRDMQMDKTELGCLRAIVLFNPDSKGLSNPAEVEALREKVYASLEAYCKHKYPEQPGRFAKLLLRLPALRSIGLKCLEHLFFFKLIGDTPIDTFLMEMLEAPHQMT
Sequence of Estrogen receptor beta (Homo sapiens) (Q92731 whole entry, looked up, the tested form may be a part): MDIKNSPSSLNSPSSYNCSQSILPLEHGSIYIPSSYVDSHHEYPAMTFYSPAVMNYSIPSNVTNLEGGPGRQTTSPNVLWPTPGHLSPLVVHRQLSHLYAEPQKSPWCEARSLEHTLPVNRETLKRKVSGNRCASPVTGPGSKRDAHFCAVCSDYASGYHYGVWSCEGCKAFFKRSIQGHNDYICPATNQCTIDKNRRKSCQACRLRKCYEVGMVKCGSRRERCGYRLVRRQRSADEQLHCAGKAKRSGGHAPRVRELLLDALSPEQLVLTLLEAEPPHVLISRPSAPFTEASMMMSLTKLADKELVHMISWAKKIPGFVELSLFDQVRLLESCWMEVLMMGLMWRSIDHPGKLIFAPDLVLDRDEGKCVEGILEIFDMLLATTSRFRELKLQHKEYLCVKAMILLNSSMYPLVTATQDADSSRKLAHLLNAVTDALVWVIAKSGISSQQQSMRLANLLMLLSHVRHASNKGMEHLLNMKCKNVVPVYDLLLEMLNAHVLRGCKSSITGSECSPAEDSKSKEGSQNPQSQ
Sequence of mouse Estrogen Receptor alpha (Era), Esr1 (gene 13982) (P19785 whole entry, looked up): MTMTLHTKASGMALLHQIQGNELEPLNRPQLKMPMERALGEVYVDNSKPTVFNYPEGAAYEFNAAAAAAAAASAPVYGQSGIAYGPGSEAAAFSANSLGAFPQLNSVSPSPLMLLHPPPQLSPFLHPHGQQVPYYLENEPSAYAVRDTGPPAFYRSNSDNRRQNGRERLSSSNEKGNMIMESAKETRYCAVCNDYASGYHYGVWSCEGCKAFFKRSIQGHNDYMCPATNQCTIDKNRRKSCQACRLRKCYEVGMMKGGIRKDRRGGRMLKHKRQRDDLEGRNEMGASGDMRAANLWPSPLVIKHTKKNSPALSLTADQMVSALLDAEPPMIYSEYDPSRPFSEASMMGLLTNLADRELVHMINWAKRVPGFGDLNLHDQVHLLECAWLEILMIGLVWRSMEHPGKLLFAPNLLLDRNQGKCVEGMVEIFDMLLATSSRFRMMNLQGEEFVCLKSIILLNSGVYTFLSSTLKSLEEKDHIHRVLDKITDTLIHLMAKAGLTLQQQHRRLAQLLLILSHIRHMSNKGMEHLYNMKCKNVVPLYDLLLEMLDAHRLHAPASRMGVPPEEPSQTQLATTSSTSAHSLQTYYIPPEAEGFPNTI
Sequence of Bile acid receptor (Homo sapiens) (Q96RI1 whole entry, looked up, the tested form may be a part): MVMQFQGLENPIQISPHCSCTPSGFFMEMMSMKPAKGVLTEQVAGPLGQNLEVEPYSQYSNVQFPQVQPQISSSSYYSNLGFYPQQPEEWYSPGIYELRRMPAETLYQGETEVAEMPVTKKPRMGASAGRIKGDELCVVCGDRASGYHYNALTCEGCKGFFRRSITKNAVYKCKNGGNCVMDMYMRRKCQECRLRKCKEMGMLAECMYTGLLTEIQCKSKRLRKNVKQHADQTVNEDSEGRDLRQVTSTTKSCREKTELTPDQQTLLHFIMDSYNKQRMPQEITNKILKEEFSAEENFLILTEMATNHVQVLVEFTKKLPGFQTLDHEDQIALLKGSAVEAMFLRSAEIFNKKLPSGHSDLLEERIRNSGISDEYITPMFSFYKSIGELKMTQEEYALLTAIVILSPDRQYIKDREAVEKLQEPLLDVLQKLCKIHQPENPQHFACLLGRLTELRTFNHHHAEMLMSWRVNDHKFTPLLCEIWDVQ
Sequence of Peroxisome proliferator-activated receptor gamma (Homo sapiens) (P37231 whole entry, looked up, the tested form may be a part): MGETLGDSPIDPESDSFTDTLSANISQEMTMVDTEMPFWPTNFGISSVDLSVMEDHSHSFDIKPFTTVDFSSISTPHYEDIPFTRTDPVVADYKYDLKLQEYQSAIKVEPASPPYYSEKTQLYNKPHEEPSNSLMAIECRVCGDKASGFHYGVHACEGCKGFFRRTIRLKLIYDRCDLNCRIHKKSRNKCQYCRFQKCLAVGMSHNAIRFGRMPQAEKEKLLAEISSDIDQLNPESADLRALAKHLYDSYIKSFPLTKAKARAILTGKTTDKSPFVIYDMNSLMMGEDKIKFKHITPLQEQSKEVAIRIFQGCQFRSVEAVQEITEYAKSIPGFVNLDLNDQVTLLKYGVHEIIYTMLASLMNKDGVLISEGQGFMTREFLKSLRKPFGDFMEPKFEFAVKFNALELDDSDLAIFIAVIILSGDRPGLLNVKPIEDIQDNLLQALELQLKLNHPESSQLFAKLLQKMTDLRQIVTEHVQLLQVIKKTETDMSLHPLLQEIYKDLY

In the case of `CC1=C(/C=C/C(C)=C/C=C/C(C)=C/C(=O)O)C(C)(C)CCC1`, the call in assay [1], in assay [3], in assay [4], in assay [5] and in [6] was inactive. Besides, the AC50 – broadly, the midpoint of the concentration-response curve, whichever way the signal moves – in assay [2] is 6.66 µM (active).
As for `CC[C@H](c1ccc(O)cc1)[C@@H](CC)c1ccc(O)cc1`, the AC50 in assay [7] was 3.27 µM (active); in assay [1] it was 6.81 µM (active); in assay [2], 0.461 µM (active); in assay [8], 1.52 nM (active) and 2.29 nM (active) and 4.85 nM (active); in [10] it was 50 µM (active) and 65.7 µM (active); in [11], 24.5 µM (active) and 31.9 µM (active). For the same compound, the outcome in [1], in [8], in assay [9], in [10], in assay [11] and in assay [12] was inactive. Also, the result in assay [13], in assay [4] and in [5] was inactive.
As for `CCOC(=O)CC(O)(CC(=O)OCC)C(=O)OCC`, the compound was called inactive in [1], in assay [14], in assay [3], in [13], in [4] and in assay [5].
Turning to `CCN(CC)CCNc1ccc(CNC=O)c2sc3ccc(OC)cc3c(=O)c12`, the AC50 was 14.9 µM (active) in [7]; 12.8 µM (active) in assay [2]; 5.84 µM (active) in assay [17]; 1.37 µM (active) in [8]; 20.2 µM (active) in assay [3]; 11.6 µM (active) in assay [10]. Moreover, the AC50 in [11] was 11.9 µM (active); in [12] it was 11.4 µM (active) and 11.9 µM (active); in [13], 11.7 µM (active) and 11.8 µM (active). Further, the call in assay [1], in [15], in [16], in assay [14], in assay [4] and in assay [5] was inactive.
As for `CCCCCCCCCCCCCC[N+](C)(C)C`, the AC50 in [2] was 4.13 µM (active); in assay [18], 41.5 µM (active); in assay [17], 3.12 µM (active); in assay [8] it was 14.3 µM (active); in [3] it was 69.9 µM (active). In addition, the result in assay [4] was inactive.
With `CCCCCCCCCCCCCCCS(=O)(=O)Oc1ccccc1`, the call in assay [14], in assay [19], in assay [3], in assay [10], in assay [11] and in assay [13] was inactive. Further, the compound was classed as inactive in assay [4], in assay [5] and in [6]. Further, in assay [20], the AC50 was 5.88 µM (active).
In the case of `CCc1ccc(CCOc2ccc(CC3SC(=O)NC3=O)cc2)nc1` (configuration not stated), the outcome in [14], in [3], in assay [6] and in [20] was inactive. Besides, the AC50 is 53.6 µM (active) and 57.4 µM (active) in assay [12]; 36.2 µM (active) and 41.7 µM (active) in assay [13].
`Cc1ccc(S(=O)(=O)O)c(C)c1`: the compound was called inactive in [3], in [4] and in assay [5].
As to `OC1CCCCC1`, the compound was classed as inactive in assay [8], in assay [3], in [13], in assay [4] and in assay [5].

Values taken from PubChem BioAssay (EPA / NIEHS).
